AMA1-RON2 inh – disrupts binding of P. falciparum AMA1 to RON2; AlphaScreen AMA1-biotinylated RON2 peptide binding; 0.2% of 360,000 active; Potency, µM (titrated, usually from 58.2 µM), inactives show at the highest dose activity change, negative = inhibition, most hits filed as inhibitors; AID 720542;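 note: potency is the fitted concentration of half-maximal effect; 0% = vehicle wells and -100% = peptide control; nearly all actives have a fitted effect of over 45% in size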
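AMA1 (3D7) with his tag at 25 nM final met compounds first, then biotinylated RON2 peptide at 25 nM; detection used donor plus acceptor beads, 10 µg/mL apiece, read by AlphaScreen after 30 min at room temperature.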
CHX counter – counter-screen hit for Shiga toxin inhibitors, cycloheximide | max response, % | 12% of 300,000 active | cell reporter, cycloheximide protein synthesis inhibition counterscreen | AID 2314; in the data active = max response mostly above about 13%, no sharp cut-off; inactive = mostly below about 14%; note: read at 38.3 µM for the half of the compounds with a filed dose; 0% is about no effect
Pf growth 96h – inhibits malaria parasite growth, 96 h; P. falciparum luciferase reporter growth, 96 h; Potency, µM (doses to about 28.7 µM), for inactives: top-dose activity change, negative = inhibition, usual class: inhibitors; 6.9% of 320,000 active; AID 504834; note: potency is the fitted concentration of half-maximal effect; % is set by controls: 0 for no effect and ±100 for the full control effect
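Plates of compound plus infected erythrocytes (2% hematocrit, 0.05% parasitemia final) incubate 96 hours, 37 C, 5% CO2. Detection reagent added; reduced luminescence from the parasites' luciferase reporter flags inhibition.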
Shiga toxin inh – blocks Shiga toxin action in Vero cells; AID 2315; Vero cells, Shiga toxin protein synthesis inhibition reporter; 9.2% of 290,000 active; inhibition, % at 38.7 µM; in the data active = inhibition mostly above about 28%, no sharp cut-off; inactive = mostly below about 43%; note: 0% is about no effect
SARS PLpro yeast – inhibitors of SARS-CoV papain-like protease in yeast; Potency, µM (titrated, usually from 32.9 µM), for the others: at the top dose activity, positive = growth rescue, usual class: activators; S. cerevisiae expressing SARS-CoV PLpro, growth rescue; 0.19% of 330,000 active; calls by dose curve; note: potency is the fitted concentration of half-maximal effect; 0% is about no effect; nearly all actives have a fitted effect of over 55% in size
Pf growth 48h – inhibits P. falciparum growth in the first generation, 48 h; P. falciparum luciferase growth in erythrocytes, 48 h; Potency, µM (series often up to 28.7 µM), inactives show at the highest dose activity change, negative = inhibition, hits mostly inhibitors; 5.9% of 310,000 active; note: potency is the fitted concentration of half-maximal effect; % is set by controls: 0 for no effect and ±100 for the full control effect
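Growth was read as firefly luciferase luminescence after a 48 h, 37 C, 5% CO2 exposure of compounds to reporter-bearing P. falciparum cultures (0.1% parasitemia, 2% hematocrit final) in Albumax-supplemented RPMI 1640.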
The depositor's hits bear a star; ? = inconclusive; nt = no result given; + = active, no number; [ ] = dose if it differs, or a comment. Shown are actives, neighbours in structure and some others; about 19% of the full set was active somewhere. Unless noted, calls come from the whole dose curve; as a rule, active = well fitted curve in the direction sought with a large enough effect; inconclusive = small, poorly fitted or top-dose-only effect, or another doubt; inactive = no such curve, though single readings can be large; an effect the other way counts as inactive or inconclusive.

SMILES	AMA1-RON2 inh	CHX counter	Pf growth 96h	Shiga toxin inh	SARS PLpro yeast	Pf growth 48h
CCOC(=O)c1c(C)n(C)c2ccc(OC)c(NC(=O)CCN3CCSCC3)c12	2%	-3	73%	-2	0%	nt
CCN(C)C1CN(Cc2cn(Cc3cccc(C(F)(F)F)c3)nn2)S(=O)(=O)C1 (stereo unspecified)	1%	nt	nt	nt	nt	nt
CCC(C)NC(=O)c1ccc(CSCc2ccccc2Cl)o1 (stereo unspecified)	-6%	23*	18%	29	0%	7.4µM*
O=C(c1cccs1)N1CCc2c([nH]c3ccccc23)C1c1ccc(Cl)cc1 (stereo unspecified)	-13%	-5	10µM*	2	-9%	10µM*
CC(C)(C)c1ccc(Cn2ccc(-c3ccc4c(c3)OCO4)n2)cc1	4%	4	?	43	-2%	-4%
CCc1ccc(-c2nnn(CCC(=O)OC)n2)cc1	2%	19*	4.7µM*	48	10%	43%
Cc1cc(C)cc(NS(=O)(=O)c2c(C)[nH]c(=O)[nH]c2=O)c1	13%	5	2.1µM*	19	-4%	12%
CC(C)c1ccc(CC(=O)N2CCC2(C)C(=O)NCCC#N)cc1 (stereo unspecified)	0%	nt	nt	nt	nt	nt
CC(=O)N1CCc2cc(Br)cc(S(=O)(=O)NCC3CCCO3)c21 (stereo unspecified)	-10%	-1	5%	-12	5%	-3%
CCC(C)NC(=O)CSc1nnc(-c2cc(-c3cccs3)nc3ccccc23)o1 (stereo unspecified)	4%	-2	?	-3	4%	nt
c1ccc2c(c1)CCCN2c1nc2ccccc2n2cnnc12	20%	30*	24%	107*	2%	nt
Nc1nccc(-c2cc(-c3ccc(Cl)cc3Cl)no2)n1	-9%	42*	23%	54*	-2%	398%
CCOc1ccc2c(c1)nc(C)n2C	-5%	7	0%	18	0%	51%
Cc1cc(NC(=O)CCN2C(=O)C3C4CCC(C4)C3C2=O)cc(C)c1Br (stereo unspecified)	-18%	6	0.93µM*	12	21%	-2%
O=C(COc1ccc(/C=C\[N+](=O)[O-])cc1)N1CCOCC1	-7%	-1	92%	-5	-1%	?
COC(=O)c1sc2nc(CN3CCN(c4cccc(C(F)(F)F)c4)CC3)[nH]c(=O)c2c1C	7%	-3	9%	-11	20%	5%
COCC(C)NC(=O)c1nn(Cc2ccccc2)c(=O)c2ccccc12 (stereo unspecified)	5%	-5	-10%	-16	-2%	5%
O=C(OCc1c(Cl)cccc1Cl)c1ccccn1	2%	-2	0%	-18	-31%	19%
COc1ccc(CC(NC(C)=O)C(=O)N2CCN(C(=O)Nc3ccc(Cl)cc3)CC2)cc1OC (stereo unspecified)	0%	14*	1%	44	5%	10%
COc1ccc(NC(=S)NC(=O)c2ccccc2Cl)cc1	27%	38*	?	96*	0%	100%
C/C(=N\Nc1ccc(Cl)c(C(=O)O)c1)c1cccc([N+](=O)[O-])c1	0%	80*	90%	159*	-2%	48%
COc1cc(NC(=S)NCCCN2CCOCC2)c(OC)cc1NC(=O)c1ccco1	1%	-3	-14%	-1	2%	44%
COC(=O)C1=C(N)Oc2cc(C)n(CCCn3ccnc3)c(=O)c2C1c1cccc(Cl)c1 (stereo unspecified)	-12%	-5	nt	-12	4%	5.9µM*
Cc1cccc(COc2ccc(/C=N/NC(=O)c3nnn(-c4nonc4N)c3CN3CCCCC3)cc2)c1	-1%	12	20%	39	-10%	12%
O=C(O)c1cccc(CN2C(=O)SC(Nc3ccccc3)C2=O)c1 (stereo unspecified)	24%	17*	27%	17	-2%	11%
SMILES	AMA1-RON2 inh	CHX counter	Pf growth 96h	Shiga toxin inh	SARS PLpro yeast	Pf growth 48h
COc1ccc(OC)c(C2=NS(=O)(=O)N(C)C(C(=O)Nc3ccc(F)cc3F)=C2)c1	-19%	12	?	14	-10%	?
Cc1ccccc1NC(=O)c1nc(S(C)(=O)=O)ncc1Cl	-6%	42*	13µM*	48*	-18%	1%
CC(=O)N1CCN(c2ccccc2NC(=O)Cc2ccc(Cl)cc2)CC1	10%	-4	?	7	-3%	?
CCOC(=O)c1cc2c(=O)c3ccccc3oc2nc1C	11%	40*	320%	103*	-3%	206%
COc1ccc(-c2cc(C(F)(F)F)nc(N3CCN(c4ccc(F)cc4)CC3)n2)cc1OC	3%	9	nt	32	20%	nt
Cc1ccc(N/N=C2\CS(=O)(=O)N(C)c3ccsc32)cc1	?	51*	?	66*	-2%	?
Cn1nc(C(=O)NCC2COc3ccccc3O2)c2ccccc2c1=O (stereo unspecified)	-12%	nt	?	nt	1%	?
Cc1nnc(SCC(=O)N2CC(C)OC(C)C2)n1-c1ccccc1 (stereo unspecified)	9%	-3	-5%	-5	5%	0%
CCCCCCCCCCCCCCCCCCNc1ccn(C2OC(COP(=O)(O)OCC3OC(n4cc(F)c(=O)[nH]c4=O)CC3O)C(O)C2O)c(=O)n1 (stereo unspecified)	-2%	nt	nt	nt	nt	nt
O=C(CSc1nc2ccccc2s1)N/N=C/c1ccco1	-9%	14*	13%	29	-7%	39%
CO[C@H](C(=O)N(C)C[C@@H]1OCc2ccccc2-c2c(n(C)c3ccccc23)C(=O)N([C@H](C)CO)C[C@@H]1C)c1ccccc1	8%	nt	nt	nt	nt	nt
CS(=O)(=O)N(Cc1ccccc1)c1ccc(C(=O)NCc2cccnc2)cc1	-1%	0	nt	-13	-3%	4%
CCc1cccc(NS(=O)(=O)c2c(C)[nH]c(=O)[nH]c2=O)c1	-1%	6	5%	6	-1%	26%
COc1ccc(NC(=O)c2ccc3c(c2)OCCO3)cc1OC	-17%	22*	14%	62*	0%	216%
Cc1nc(S(=O)(=O)N2CCOCC2)c(C#N)c(C)c1Cl	-1%	-2	?	-7	24%	?
c1ccc(CN2CCN(c3cnc4ccccc4n3)CC2)cc1	17%	52*	71%	131*	2%	nt
CC(=O)c1c(C)[nH]c(C(=O)OCc2csc(CC(=O)Nc3ccccc3C)n2)c1C	-4%	nt	nt	nt	3%	nt
Cc1ccccc1Nc1nc(N)nc(COC(=O)C2CCCCC2)n1	-3%[11.6 µM]	71*	20%	70*	-13%	40%
CS(=O)(=O)N1CCN(c2ccc(NC(=O)c3ccc([N+](=O)[O-])o3)cc2)CC1	-2%	30*	?	53*	4%	83%
CCC(C)NCCOCCOc1ccc(Cl)c2ccccc12 (stereo unspecified)	-12%	5	13%	-24	-18%	?
COc1ccccc1NC(=S)NCc1ccc2c(c1)OCO2	-3%	11	21%	20	2%	-5%
